These results are taken from the supplement of paper PMC11402862.

The experiment addresses FXR LBD (GAL4 fusion) (UniProt Q96RI1). Nature of the experiment: luciferase reporter transactivation, fold of solvent control; higher = stronger receptor activation. Conditions: HEK293T, exposure time: 24 h. Here is the method: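 HEK293T cells were transiently transfected with a GAL4-DBD fused to the ligand-binding domain of a human nuclear receptor (PPARα, PPARγ, PPARδ, FXR, LXRα, PXR, RARα or CAR), the GAL4-(UAS)5-TK firefly luciferase reporter and a Renilla luciferase normalisation plasmid. Cells were exposed to compound for 24 h in 0.5% DMSO. Firefly/Renilla luciferase was expressed as fold of the solvent control (=1). Values are the mean of 2-3 biological replicates; receptor agonists were used as positive controls.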

Sequence of FXR LBD (GAL4 fusion) (Q96RI1 whole entry, looked up, the tested form may be a part): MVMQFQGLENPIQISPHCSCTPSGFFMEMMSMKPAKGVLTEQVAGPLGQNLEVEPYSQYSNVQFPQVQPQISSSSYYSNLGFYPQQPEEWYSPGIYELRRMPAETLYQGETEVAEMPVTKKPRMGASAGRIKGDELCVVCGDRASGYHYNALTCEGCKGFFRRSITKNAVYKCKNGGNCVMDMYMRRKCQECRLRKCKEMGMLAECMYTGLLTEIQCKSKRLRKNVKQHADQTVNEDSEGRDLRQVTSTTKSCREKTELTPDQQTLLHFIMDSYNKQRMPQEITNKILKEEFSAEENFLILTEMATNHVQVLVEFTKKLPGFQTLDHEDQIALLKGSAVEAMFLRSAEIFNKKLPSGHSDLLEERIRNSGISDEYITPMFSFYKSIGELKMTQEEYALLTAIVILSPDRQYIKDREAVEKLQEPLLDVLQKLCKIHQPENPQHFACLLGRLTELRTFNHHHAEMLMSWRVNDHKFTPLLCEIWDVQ

Compound `O=S(=O)(O)CCC(F)(F)C(F)(F)C(F)(F)C(F)(F)C(F)(F)C(F)(F)F` [6:2 fluorotelomer sulfonic acid] showed a luciferase reporter transactivation (concentration: 1 µM) of 1.09; a luciferase reporter transactivation (concentration: 5 µM) of 0.835; a luciferase reporter transactivation (concentration: 10 µM) of 1.32; a luciferase reporter transactivation (concentration: 25 µM) of 1.37; a luciferase reporter transactivation (concentration: 50 µM) of 1.75; a luciferase reporter transactivation (concentration: 100 µM) of 2.38.
As for `O=C(O)C(F)(F)C(F)(F)C(F)(F)C(F)(F)F` [perfluoropentanoic acid], the luciferase reporter transactivation reads like this: (concentration: 1 µM) 0.969; (concentration: 5 µM) 1.05; (concentration: 10 µM) 1.05; (concentration: 25 µM) 1.12; (concentration: 50 µM) 1.18; (concentration: 100 µM) 1.11. The compound also registered a luciferase reporter transactivation (concentration: 250 µM) of 1.18 and a luciferase reporter transactivation (concentration: 500 µM) of 2.08.
Consider `OCCC(F)(F)C(F)(F)C(F)(F)C(F)(F)C(F)(F)C(F)(F)F` [6:2 fluorotelomer alcohol], for which the luciferase reporter transactivation runs as follows: (concentration: 1 µM) 0.815; (concentration: 5 µM) 0.885; (concentration: 10 µM) 0.96; (concentration: 25 µM) 0.834; (concentration: 50 µM) 0.847; (concentration: 100 µM) 0.833. Further, the luciferase reporter transactivation is, setting by setting: (concentration: 250 µM) 0.628; (concentration: 500 µM) 0.416.
With `O=S(=O)(O)CCC(F)(F)C(F)(F)C(F)(F)C(F)(F)C(F)(F)C(F)(F)C(F)(F)C(F)(F)F` [8:2 fluorotelomer sulfonic acid], the luciferase reporter transactivation is, setting by setting: (concentration: 1 µM) 0.842; (concentration: 5 µM) 1.12; (concentration: 10 µM) 1.16; (concentration: 25 µM) 1.21; (concentration: 50 µM) 1.53; (concentration: 100 µM) 4.17. The compound also yielded a luciferase reporter transactivation (concentration: 250 µM) of 3.41 and a luciferase reporter transactivation (concentration: 500 µM) of 2.14.
As for `CC(C)c1onc(-c2c(Cl)cccc2Cl)c1COc1ccc(/C=C/c2cccc(C(=O)O)c2)c(Cl)c1`, the luciferase reporter transactivation (concentration: 10 µM) was determined as 50.2.
